Dyrk1A ADPGlo: Dyrk1A (rat) kinase inhibition | Q63470 | ADP-Glo luminescence, NFATc1 peptide | inhibition, % at 12.5 µM | 0.43% of 310,000 active | AID 504441; in the data active = inhibition above about 50%;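 note: plate controls were vehicle with enzyme for no effect and no enzyme for full effect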
dFosB activator: mouse delta FosB homodimer activation; purified delta FosB, TAMRA-CDK5 oligo fluorescence polarization; percent of positive-control signal above neutral wells; P13346; activation, % at 25 µM; 0.99% of 340,000 active;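 active = mean activation above about 17%, with every replicate also reaching it, limit read from the data, passing the limit was not always enough; inconclusive = only one of the two conditions met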
Target sequence (P13346 whole entry, looked up): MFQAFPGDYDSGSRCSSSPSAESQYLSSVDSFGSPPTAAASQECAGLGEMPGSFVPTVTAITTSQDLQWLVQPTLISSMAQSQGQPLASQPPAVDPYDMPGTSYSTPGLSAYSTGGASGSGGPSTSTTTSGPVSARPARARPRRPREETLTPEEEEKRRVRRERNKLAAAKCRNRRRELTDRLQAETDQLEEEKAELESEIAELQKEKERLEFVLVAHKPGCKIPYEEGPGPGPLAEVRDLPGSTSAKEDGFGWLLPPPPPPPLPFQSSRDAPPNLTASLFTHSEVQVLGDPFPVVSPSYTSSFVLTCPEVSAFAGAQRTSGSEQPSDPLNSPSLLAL
esBAF inh: blocks esBAF chromatin remodeling in mouse ES cells | Bmi1-luciferase knock-in reporter, 24 h; 100% = twice the neutral-well signal | AID 602393 | reporter increase, % at 12.5 µM | 2% of 350,000 active; in the data active = activation above about 40%; inconclusive = no clear call, values can overlap the other calls;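 note: 0% = median of the plate's neutral control wells and 100% = double that signal; a rise in the Bmi1 reporter signal indicates esBAF inhibition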
Rtt109 Vps75: inhibitors of Candida albicans Rtt109/Vps75 histone acetyltransferase | Q5AAJ8 | purified Rtt109/Vps75, ThioGlo CoA-SH fluorescence, 4 h | inhibition, % at 34.9 µM | 0.16% of 330,000 active | AID 540336;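 active = inhibition of at least 50% in every replicate; inconclusive = best replicate reaches 50% inhibition but some replicates fall short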
Target sequence (Q5AAJ8 whole entry, looked up): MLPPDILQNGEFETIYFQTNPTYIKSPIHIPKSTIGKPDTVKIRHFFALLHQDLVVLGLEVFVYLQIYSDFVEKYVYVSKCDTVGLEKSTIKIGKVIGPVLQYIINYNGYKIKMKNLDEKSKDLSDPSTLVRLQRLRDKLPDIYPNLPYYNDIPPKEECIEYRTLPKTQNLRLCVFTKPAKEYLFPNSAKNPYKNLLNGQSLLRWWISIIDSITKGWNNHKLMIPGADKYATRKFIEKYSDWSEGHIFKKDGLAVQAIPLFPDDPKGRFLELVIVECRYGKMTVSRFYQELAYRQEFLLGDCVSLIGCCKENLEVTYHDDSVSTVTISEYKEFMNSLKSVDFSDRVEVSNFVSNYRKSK
CDK5 inh: inhibitors of human CDK5/p35 kinase | Q00535+Q15078 | Recombinant CDK5/p35, ADP-Glo luminescence, 60 min | inhibition, % at 10 µM | 0.01% of 330,000 active | AID 488839;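 active = highest replicate inhibition of at least 50% and at least 75% of replicates reaching 50%; inconclusive = only one of the two criteria met; inactive = both criteria failed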;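 note: plate controls were DMSO neutral control for no effect and GW8510 at 10 µM for full effect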
SMARCA2 act: increases SMARCA2 function in MMTV reporter cells; activation, % at 9.1 µM; 1% of 370,000 active; MG213 cells, MMTV-luciferase reporter, dexamethasone, overnight; in the data active = activation above about 7.8%;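 note: 0% = vehicle wells and 100% = reference activator wells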
SMARCA2 conf: SMARCA2 activation, confirmation screen | shares compounds with SMARCA2 act | MG213 cells, MMTV-luciferase with dexamethasone, luminescence, overnight; MG213 cells expressing E1A, Rb sequestered; DMSO wells 0%, reference activator 100% | activation, % at 9.1 µM | 30% of 3,500 active;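 active = activation above its plate's cutoff, the mean activation of tested wells plus 3 SD, cut at about 7.9% in these data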
VP16 Luc act: GAL4-VP16 reporter activation counter-screen | shares compounds with SMARCA2 act | HEK293 GAL4-VP16 pG5luc reporter, luciferase luminescence; scaled: DMSO wells 0%, SAHA wells 100% | activation, % at 9.1 µM | 41% of 3,500 active | AID 686939;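 active = activation above the solvent-only control well mean plus 3 SD, averaged across control plates, cut at about 5.2% in these data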
The depositor's hits bear a star; ? = inconclusive; . = no result given; ! = a repeat was not active. Sampled rows, rich in hits. Any-hit rate of the full collection: about 3.2%.

SMILES	Dyrk1A ADPGlo	dFosB activator	esBAF inh	Rtt109 Vps75	CDK5 inh	SMARCA2 act	SMARCA2 conf	VP16 Luc act
O=C(COc1cc(O)c2c(=O)cc(-c3ccccc3)oc2c1)c1ccccc1	-2.2	-10.0	26.8	1.7	0.9	1.7	.	.
c1ccc(CSc2ccc(-c3ccc4c(c3)OCO4)nn2)cc1	14.4	3.1	.	-5.0	0.1	10.9*	7.9*	5.0
O=C(c1ccccn1)N1CC[C@H]2[C@H](CO)Nc3ccc(-c4ccc(F)cc4)cc3[C@H]21	.	.	13.2	.	.	.	.	.
Cc1cc2nc(/C=C/c3cccnc3)[nH]c2cc1C	.	2.6	8.0	-38.5	0.2	8.7*	16.0*	26.7*
COC(=O)N(C)C[C@H]1OCc2ccccc2-c2c(n(C)c3ccccc23)C(=O)N([C@@H](C)CO)C[C@H]1C	.	.	-4.1	.	.	.	.	.
COc1ccc(CN(C)C[C@H]2Oc3ccc(NC(=O)Nc4c(C)noc4C)cc3CC(=O)N([C@H](C)CO)C[C@H]2C)cc1	.	.	-3.6	.	.	.	.	.
Cc1cc(OCc2cn3cccnc3n2)ccc1Cl	7.6	-6.4	.	10.9	-0.2	8.4*	8.5*	5.6*
CNC(=O)c1cc2c(ccc3ccccc32)o1	-51.0	-6.4	.	9.9	0.4	9.6*	6.6	3.5
COC(=O)c1cccc(NC(=O)/C=C/c2ccc3c(c2)OCO3)c1	18.0	6.6	.	2.2	-0.8	8.2*	-1.6	3.7
COc1ccc(CN(C)C[C@@H]2Oc3ccc(NC(=O)C4CC4)cc3C(=O)N([C@@H](C)CO)C[C@@H]2C)cc1	.	.	-4.0	.	.	.	.	.
Cc1noc(/C=C/Nc2ccc(F)cc2F)c1[N+](=O)[O-]	1.2	13.8	.	5.5	1.4	8.0*	6.6	10.2*
Cc1ccc(C(=O)Nc2nc3ccccc3c(=O)s2)cc1	6.8	-7.2	10.8	6.8	-0.6	17.2*	6.6	6.3*
Cc1ccc(NC(=O)c2ccc(OC(=O)c3cc4ccccc4o3)cc2)cc1	3.3	9.1	59.6*	1.3	-0.7	9.1*	7.0	14.2*
C[C@@H]1CCCCO[C@@H](CN(C)Cc2ccc(Cl)c(Cl)c2)[C@@H](C)CN([C@H](C)CO)C(=O)c2cc(NS(C)(=O)=O)ccc2O1	.	.	-0.8	.	.	.	.	.
Nc1nc(-c2ccc(Cl)cc2)cs1	.	.	.	.	.	9.1*	7.3	1.4
COc1ccccc1-c1cc2nc(NCCOc3ccccc3)ccn2n1	.	.	3.9	.	.	-2.4	.	.
CCCNCc1cc(Cl)c(OCC)c(Cl)c1	5.1	0.5	7.1	.	2.0	9.1*	-3.9	-1.4
O=C(NCC[C@H]1CC[C@H](NC(=O)C2CCC2)[C@H](CO)O1)c1cc(Cl)cc(Cl)c1	.	.	8.8	.	.	.	.	.
O=C(C[C@H]1CC[C@H]2[C@@H](COC[C@@H](O)CN2S(=O)(=O)c2cccc(Cl)c2)O1)N1CCCCC1	.	.	-1.8	.	.	.	.	.
O=C(NCCCNC(=O)c1ccccn1)c1ccccn1	-0.9	-1.6	1.8	-2.3	-1.6	-0.6	.	.
O=S(=O)(N[C@@H]1CC[C@@H](CCn2cc(-c3cccc(F)c3)nn2)O[C@H]1CO)c1ccc(F)cc1	.	.	3.3	.	.	.	.	.
COc1ccc(-c2nc3nc(C)c(Cc4ccccc4)c(=O)n3[nH]2)cc1	2.3	-2.5	5.7	4.2	-6.1	8.1*	2.6	3.4
CN[C@H]1C[C@H]2c3cc(-c4ccccc4C)ccc3CCN2C[C@H]1[C@H](C)O	.	.	.	.	.	9.6*	-4.5	-0.6
CN1CCN(C(=O)C[C@@H]2CC[C@@H](NC(=O)Nc3ccccc3F)[C@@H](CO)O2)CC1	.	.	-5.2	.	.	.	.	.
Cc1ccc(NC(=O)N2CCc3ccccc3C2)cc1	6.0	-7.5	46.2*	0.5	-1.7	8.9*	4.9	8.5*
SMILES	Dyrk1A ADPGlo	dFosB activator	esBAF inh	Rtt109 Vps75	CDK5 inh	SMARCA2 act	SMARCA2 conf	VP16 Luc act
Cc1nn(-c2ccccc2)c(Cl)c1/C=N/NC(=O)OC(C)(C)C	2.9	-7.4	.	-1.1	1.0	2.8	.	.
CCC(C)(C)C1CCC2(CC1)NC(=O)N(CC(=O)NCCc1c[nH]c3ccccc13)C2=O (configuration not stated)	-4.5	-10.6	-3.5	-2.4	0.0	8.1*	3.3	1.7
COc1ccc(CCNc2nc3ccccc3n3nnnc23)cc1OC	0.8	10.4	26.0	-3.3	-0.1	18.4*	3.6	2.0
COCC(=O)Nc1ccc2c(c1)C(=O)N(C)C[C@@H](OC)[C@@H](C)CN(Cc1ccccn1)[C@@H](C)CO2	.	.	-0.8	.	.	.	.	.
CCOc1ccccc1NC(=O)CNC(=O)c1nn(-c2ccc(OC)c(OC)c2)c(=O)c2ccccc12	-1.9	-0.1	3.5	-6.6	0.5	1.9	.	.
Cc1ccc(NC(=O)c2ccc([N+](=O)[O-])o2)cc1S(=O)(=O)N1CCOCC1	-2.0	-4.8	.	-2.4	0.4	17.0*	14.4*	1.8
C[C@@H]1CCCCO[C@@H](CN(C)S(=O)(=O)c2cccs2)[C@@H](C)CN([C@H](C)CO)C(=O)c2cc(NC(=O)Nc3ccccc3)ccc2O1	.	.	-1.7	.	.	.	.	.
CNC[C@@H]1OCCCC[C@H](C)Oc2ccc(NS(=O)(=O)c3ccc(OC)cc3)cc2C(=O)N([C@H](C)CO)C[C@@H]1C	.	.	3.2	.	.	.	.	.
COc1cc2nc(N(CCCN(C)C)C(=O)c3ccc(S(=O)(=O)N4CCc5ccccc5C4)cc3)sc2cc1OC	-0.9	5.4	2.1	-8.4	1.9	-1.0	.	.
CCN1CCc2nc(NC(=O)c3ccc4c(c3)OCCO4)sc2C1	9.2	1.3	41.5*	4.5	-0.2	8.7*	6.8	10.7*
Cc1csc2nc(CSc3nc4ccccc4o3)cn12	10.6	-6.4	43.5*	-2.4	1.4	8.9*	6.3	4.3
CC1CN(S(=O)(=O)c2cccc(C(=O)NN3CCN(C)CC3)c2)CC(C)O1 (configuration not stated)	11.2	0.4	-5.2	-0.2	0.6	9.1*	0.6	0.8
O=C(CC(Sc1ccc(Br)cc1)C(=O)O)c1ccc(F)cc1 (configuration not stated)	-4.0	-63.3	7.0	4.7	0.7	8.6*	-1.1	0.8
COc1ccc(C(=O)Nc2cccc(C)c2)cc1	7.2	0.0	13.5	4.7	1.9	9.6*	13.5*	8.4*
CC(C)CC1NC(=O)N(CC(=O)Nc2cccc(Br)c2)C1=O (configuration not stated)	.	-3.3	-1.9	10.3	1.6	9.6*	1.1	1.3
Clc1ccc2c(N/N=C/c3cccnc3)ccnc2c1	2.1	-27.2	11.2	-13.6	-7.0	4.8	.	.
CC(CCc1ccccc1)NC(=O)C(Cc1ccccc1)NS(=O)(=O)c1cccs1 (configuration not stated)	-4.8	-7.6	-8.2	-6.0	0.5	-4.8	.	.
CCOc1ccc(-c2nnc(SCC(=O)N3CCOCC3)o2)cc1	-2.6	5.1	22.1	-5.4	-1.3	2.9	.	.
COc1cccc(S(=O)(=O)N(C)C[C@H]2Oc3ncc(C#CCN(C)C)cc3C(=O)N([C@H](C)CO)C[C@H]2C)c1	.	.	-3.4	.	.	.	.	.

High-throughput results from PubChem BioAssay.
